From PubChem BioAssay AID1159580 (chemical genetic matrix, 2015)
Several values for one entry are separate records, joined by “and”; a condition that tells them apart may be missing. Identical values can stand only once. The whole screen tested about 5,500 compounds, of which about 2,000 (36%) were called active. Another 18% or so got no clear call; they are omitted. Cut-off read from the data, not from the text of the source: active = normalized growth mostly below about 0.91 (no sharp cut-off); inconclusive = no clear call, values can overlap the other calls; inactive = mostly above about 0.92. Some of the results follow.

Assay: chemical genetic growth profiling, strain panel (AID 1159580);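 note: tested at 20 µM; growth read once vehicle control cultures reached saturation at 30 °C; 1 = growth at the plate median or of vehicle wells; lower values mean less growth of the strain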
Settings: growth OD

Measured: normalized growth

COc1cc(Cc2cnc(N)nc2N)cc(OC)c1OC
inactive: S. cerevisiae deletion strains, locus YJR075W, strain HOC1, hits give low values 1.01 | S. cerevisiae deletion strains, locus YKL009W, strain mrt4, hits give low values 1.04 | S. cerevisiae deletion strains, locus YKL068W, hits give low values 0.986 | S. cerevisiae deletion strains, locus YKL085W, strain MDH1 (second series), hits give low values 1.03 | S. cerevisiae deletion strains, locus YKL085W, strain MDH1, hits give low values 1.03 | S. cerevisiae deletion strains, locus YKL160W, strain elf1, hits give low values 1.01 | S. cerevisiae deletion strains, locus YKL190W, strain CNB1, hits give low values 1.01 | S. cerevisiae deletion strains, locus YKR001C, strain vps1, hits give low values 0.989 | S. cerevisiae deletion strains, locus YKR026C, strain gcn3, hits give low values 1 | S. cerevisiae deletion strains, locus YKR091W, strain srl3, hits give low values 1.01 | S. cerevisiae deletion strains, locus YLL001W, strain dnm1, hits give low values 0.993 | S. cerevisiae deletion strains, locus YLL026W, hits give low values 1.01 | S. cerevisiae deletion strains, locus YLL041C, strain sdh2, hits give low values 1.01 | S. cerevisiae deletion strains, locus YLR027C, strain aat2, hits give low values 1.01 | S. cerevisiae deletion strains, locus YLR039C, strain RIC1, hits give low values 1.03 | S. cerevisiae deletion strains, locus YLR058C, strain SHM2, hits give low values 1 | S. cerevisiae deletion strains, locus YLR102C, strain apc9, hits give low values 0.994 | S. cerevisiae deletion strains, locus YLR113W, strain HOG1, hits give low values 0.994 | S. cerevisiae deletion strains, locus YLR221C, strain rsa3, hits give low values 0.998 | S. cerevisiae deletion strains, locus YLR258W, strain gsy2, hits give low values 1.02 | S. cerevisiae deletion strains, locus YLR262C, strain YPT6 (second series), hits give low values 1.01 | S. cerevisiae deletion strains, locus YLR262C, strain YPT6, hits give low values 1.03 | S. cerevisiae deletion strains, locus YLR268W, strain sec22, hits give low values 0.978 | S. cerevisiae deletion strains, locus YLR320W, strain mms22, hits give low values 1.02 | S. cerevisiae deletion strains, locus YLR330W, strain CHS5, hits give low values 1 | S. cerevisiae deletion strains, locus YLR342W, strain FKS1 (second series), hits give low values 0.992 | S. cerevisiae deletion strains, locus YLR342W, strain FKS1, hits give low values 1 | S. cerevisiae deletion strains, locus YLR357W, strain rsc2, hits give low values 0.998 | S. cerevisiae deletion strains, locus YLR370C, strain arc18, hits give low values 1.01 | S. cerevisiae deletion strains, locus YLR371W, strain rom2, hits give low values 0.991 | S. cerevisiae deletion strains, locus YLR384C, strain iki3, hits give low values 1.02 | S. cerevisiae deletion strains, locus YLR418C, strain cdc73, hits give low values 0.961 | S. cerevisiae deletion strains, locus YML016C, strain PPZ1, hits give low values 0.994 | S. cerevisiae deletion strains, locus YML032C, strain rad52, hits give low values 0.981 | S. cerevisiae deletion strains, locus YML120C, strain ndi1, hits give low values 1.02 | S. cerevisiae deletion strains, locus YML124C, strain tub3, hits give low values 0.991 | S. cerevisiae deletion strains, locus YMR058W, strain fet3, hits give low values 1 | S. cerevisiae deletion strains, locus YMR078C, strain ctf18, hits give low values 0.987 | S. cerevisiae deletion strains, locus YMR125W, strain sto1, hits give low values 1.04 | S. cerevisiae deletion strains, locus YMR129W, hits give low values 1.01 | S. cerevisiae deletion strains, locus YMR205C, strain PFK2, hits give low values 1.03 | S. cerevisiae deletion strains, locus YMR223W, strain ubp8, hits give low values 1.01 | S. cerevisiae deletion strains, locus YMR231W, strain pep5, hits give low values 1.02 | S. cerevisiae deletion strains, locus YMR263W, strain SAP30, hits give low values 1 | S. cerevisiae deletion strains, locus YMR307W, strain GAS1, hits give low values 1.03 and 1 | S. cerevisiae deletion strains, locus YNL067W, strain RPL9B, hits give low values 1 | S. cerevisiae deletion strains, locus YNL071W, strain lat1, hits give low values 1.01 | S. cerevisiae deletion strains, locus YNL128W, strain TEP1, hits give low values 0.998 | S. cerevisiae deletion strains, locus YNL153C, strain GIM3, hits give low values 0.991 | S. cerevisiae deletion strains, locus YNL175C, strain NOP13, hits give low values 0.937 | S. cerevisiae deletion strains, locus YNL183C, strain NPR1, hits give low values 0.934 | S. cerevisiae deletion strains, locus YNL197C, strain WHI3, hits give low values 0.956 | S. cerevisiae deletion strains, locus YNL209W, strain ssb2, hits give low values 1.01 | S. cerevisiae deletion strains, locus YNL224C, strain SQS1, hits give low values 0.981 | S. cerevisiae deletion strains, locus YNL233W, strain BNI4, hits give low values 1.01 | S. cerevisiae deletion strains, locus YNL248C, strain rpa49, hits give low values 1.02 | S. cerevisiae deletion strains, locus YNL250W, strain rad50, hits give low values 0.988 | S. cerevisiae deletion strains, locus YNL271C, strain bni1, hits give low values 0.985 | S. cerevisiae deletion strains, locus YNL298W, strain CLA4, hits give low values 0.985 | S. cerevisiae deletion strains, locus YNL307C, strain MCK1, hits give low values 0.994 | S. cerevisiae deletion strains, locus YNL322C, strain KRE1 (second series), hits give low values 1.03 | S. cerevisiae deletion strains, locus YNL322C, strain KRE1, hits give low values 1 and 0.976 | S. cerevisiae deletion strains, locus YNR049C, strain mso1, hits give low values 1.01 | S. cerevisiae deletion strains, locus YNR052C, strain pop2, hits give low values 0.986 | S. cerevisiae deletion strains, locus YOL006C, strain TOP1, hits give low values 0.954 | S. cerevisiae deletion strains, locus YOL012C, strain htz1 0.78 | S. cerevisiae deletion strains, locus YOL147C, strain pex11, hits give low values 0.996 | S. cerevisiae deletion strains, locus YOR001W, strain rrp6, hits give low values 1.01 | S. cerevisiae deletion strains, locus YOR061W, strain CKA2, hits give low values 1 | S. cerevisiae deletion strains, locus YOR069W, strain VPS5, hits give low values 0.993 | S. cerevisiae deletion strains, locus YOR070C, strain gyp1, hits give low values 1.01 | S. cerevisiae deletion strains, locus YOR080W, strain dia2, hits give low values 1.03 | S. cerevisiae deletion strains, locus YOR083W, strain WHI5 (second series), hits give low values 0.975 | S. cerevisiae deletion strains, locus YOR083W, strain WHI5, hits give low values 0.999 | S. cerevisiae deletion strains, locus YOR106W, strain vam3, hits give low values 1.01 | S. cerevisiae deletion strains, locus YOR136W, strain idh2, hits give low values 0.992 | S. cerevisiae deletion strains, locus YOR144C, strain elg1, hits give low values 0.989 | S. cerevisiae deletion strains, locus YOR184W, strain ser1, hits give low values 0.991 | S. cerevisiae deletion strains, locus YOR231W, strain MKK1, hits give low values 0.993 | S. cerevisiae deletion strains, locus YOR265W, strain rbl2, hits give low values 1.01 | S. cerevisiae deletion strains, locus YOR270C, strain vph1, hits give low values 1 | S. cerevisiae deletion strains, locus YOR290C, strain snf2, hits give low values 1.03 | S. cerevisiae deletion strains, locus YOR316C, strain cot1, hits give low values 0.994 | S. cerevisiae deletion strains, locus YPL051W, strain arl3, hits give low values 1 | S. cerevisiae deletion strains, locus YPL055C, strain LGE1, hits give low values 1.05 and 1.01 | S. cerevisiae deletion strains, locus YPL078C, strain atp4, hits give low values 1.01 | S. cerevisiae deletion strains, locus YPL106C, strain sse1, hits give low values 1.04 | S. cerevisiae deletion strains, locus YPL240C, strain hsp82, hits give low values 1.01 | S. cerevisiae deletion strains, locus YPL241C, strain CIN2, hits give low values 1 | S. cerevisiae deletion strains, locus YPL256C, strain CLN2, hits give low values 0.982 | S. cerevisiae deletion strains, locus YPR119W, strain clb2, hits give low values 0.986 | S. cerevisiae deletion strains, locus YPR141C, strain kar3, hits give low values 0.987 | S. cerevisiae deletion strains, locus YPR163C, strain tif3, hits give low values 0.988 | S. cerevisiae deletion strains, locus YPR167C, strain met16, hits give low values 0.985 | S. cerevisiae deletion strains, strain wtn01, hits give low values 0.977 | S. cerevisiae strains, strain wild type, hits give low values 1.01
